The record followed here is PubChem BioAssay (NCATS).

The target of the test is Calcium and integrin-binding protein 1 (Homo sapiens) (UniProt Q99828). The test can be described thus: Primary qHTS for Identification of Calcium Integrin Binding Protein 1 (CIB1) Competitor (AID 1508620).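 Note: GST tagged CIB1 binding a fluorescein labelled alphaIIb integrin peptide tracer; top concentration of the series differs between compounds.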 To be noted: CIB1-GST / FITC-alphaIIb peptide fluorescence polarization; series mostly up to 57.7 µM. The procedure, abridged: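 CIB1-GST (1 uM final) and compound incubated 15 min at room temperature before adding FITC-alphaIIb peptide tracer (100 nM final). Competition for binding read by fluorescence polarization (ex 480, em 540) after another 15 min at room temperature.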
For orientation: qHTS replaces the single test concentration by a dilution series.

Results filed as inconclusive are left out. Entries that show only a call come without a potency. Calls of active or inactive are those of the source. Calls come from the whole dose curve; as a rule, active = well fitted inhibition curve with a large enough effect; inconclusive = small, poorly fitted or top-dose-only effect; inactive = flat fitted curve, though single readings scatter. Where a SMILES comes first, the peptide text is derived from it.

Calcium and integrin-binding protein 1 (Homo sapiens), sequence (Q99828 whole entry, looked up): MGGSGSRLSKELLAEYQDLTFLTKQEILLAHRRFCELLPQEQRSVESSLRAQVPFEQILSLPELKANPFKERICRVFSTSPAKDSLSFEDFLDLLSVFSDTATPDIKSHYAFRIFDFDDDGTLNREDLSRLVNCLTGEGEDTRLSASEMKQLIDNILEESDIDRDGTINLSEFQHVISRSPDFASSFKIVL

On to `C[C@@H]1C[C@H]2[C@@H]3CCC4=CC(=O)C=C[C@]4(C)[C@@]3(F)[C@@H](O)C[C@]2(C)[C@@]1(O)C(=O)COP(=O)(O)O`, for which the Potency result was “inactive”.

Regarding `COC1CC(=O)C23C(=O)NC(CC(C)C)C2C(C)C(C)=CC3/C=C(\C)CCC1O` (stereo not given), the Potency entry is “inactive”.

As to `C[C@@H](O)[C@H](N)C(=O)N1CCC[C@H]1C(=O)N1CCC[C@H]1C(=O)N[C@H](C(N)=O)[C@@H](C)O` (H-TPPT-NH2), the Potency entry was “inactive”.

As to `NS(=O)(=O)NCCNc1nonc1C(=Nc1ccc(F)c(Br)c1)NO`, the Potency entry is “inactive”.

As for `Cc1ccc(C(=O)Nc2ccc(Oc3cc4cnn(C)c4cc3-c3cn[nH]c3)c(F)c2)c(=O)n1-c1ccc(F)cc1`, the Potency result is “inactive”.

As for `C=C1CCC2C(C)(C)CC(=O)CC2(C)C1CCC(C)CCOC(C)=O` (stereo not given), the Potency entry is “inactive”.

Regarding `CC(=C/C(=O)O)/C=C/[C@]1(O)[C@@]2(C)CO[C@]1(C)C[C@H](O[C@@H]1O[C@H](CO)[C@@H](O)[C@H](O)[C@H]1O)C2`, the Potency entry was “inactive”.

For the compound `COc1ccc([C@H]2Cc3cccc(O)c3C(=O)O2)cc1`, the Potency entry was “inactive”.

Regarding `CC1CCC2C(C(=O)O)=CC3C(O)C(C)(C)CC123` (stereo not given), the Potency result was “inactive”.

As to `C=C1C(=O)OC2CC(C)=C(C(C)CCCO[C@@H]3O[C@H](CO)[C@@H](O)[C@H](O)[C@H]3O)C(O)C12` (stereo not given in full), the Potency entry was “inactive”.

In the case of `COc1cc2c(cc1OC)CN(C(=O)[C@@H](NCc1ccncc1)C(C)(C)C)CC2`, the Potency entry was “inactive”.

Turning to `COC1CC(OC2CCC3(C)C(=CCC4C3CCC3(C)C(C(C)O)CCC43O)C2)OC(C)C1OC1OC(C)C(OC2OC(COC3OC(COC4OC(CO)C(O)C(O)C4O)C(O)C(O)C3O)C(O)C(O)C2O)C(OC)C1O` (stereo not given), the Potency result was “inactive”.

For the compound `CC1(C)CCC(C)(C)c2cc3c(cc21)Sc1ccccc1N=C3c1ccc(C(=O)O)cc1`, the Potency result is “inactive”.

In the case of `CCNC(=O)[C@H]1O[C@H](n2cnc3c(NCC(c4ccccc4)c4ccccc4)nc(C(=O)NCCNC(=O)NC4CCN(c5ccccn5)CC4)nc32)[C@H](O)[C@@H]1O`, the Potency result is “inactive”.

On to `C[C@H]1[C@H](C)CC[C@]2(C(=O)O)CC[C@]3(C)C(=CC[C@@H]4[C@@]5(C)C[C@@H](O)[C@H](O)[C@@](C)(CO)[C@@H]5CC[C@]43C)[C@H]12`, for which the Potency entry is “inactive”.

`C=C(C)C1CC2(CO)C(=CC1=O)CCC(O)C2C` (stereo not given): the Potency result is “inactive”.

On to `COc1cc(CC(COC2OC(CO)C(O)C(O)C2O)c2cc(/C=C/CO)cc(OC)c2O)ccc1O` (stereo not given), for which the Potency result was “inactive”.

In the case of `CN(NC(=O)CC(=O)NN(C)C(=S)c1ccccc1)C(=S)c1ccccc1`, the Potency result was “inactive”.

As to `CCCCNC(=O)[C@@H]1Cc2ccccc2N1C(=O)[C@@H](N)CC`, the Potency entry was “inactive”.

Consider `CC(C)C(C#N)O[C@@H]1O[C@H](CO[C@@H]2OC[C@](O)(CO)[C@H]2O)[C@@H](O)[C@H](O)[C@H]1O` (stereo not given in full), for which the Potency result is “inactive”.
